Measurements taken from PubChem BioAssay AID1508600 (Functional Genomics Laboratory (NCATS/FGL), 2020).
About 3,700 (7%) of roughly 53,000 sequences were called active. Many of the other results were omitted from the sample, so actives are more common in it than they were. A number with no mark means an inactive call.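 The calls were made as follows: active = gene knockdowns whose robust z-score for IL-1 alpha signal is at least 2 or at most -2, so actives lie on both sides; inactive = the rest.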

Assay: Components of the Cytosolic LPS Sensing Pathway: Gene Identification via Genome-wide siRNA Screen;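 also: robust z of the log signal after scaling to non-targeting control siRNA wells of the plate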
Conditions: RAW264.7 macrophages, IL-1a HTRF, actives lie on both sides, screened at 100 nM (by protocol), cells primed 5 h with Pam3CSK4 first
Method in brief: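 RAW264.7 mouse macrophages reverse-transfected with single siRNAs (100 nM final) for 48h, primed with Pam3CSK4 for 5 hours, then transfected with LipidA for 24 hour. Supernatant IL-1a read by HTRF; values normalized to negative-control median, log-transformed robust z-scores.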

| Sequence | z-score |
| --- | --- |
| GGGAAGCCUUACUUAUUGGTT against Vmn1r53 | 1.25 |
| GGCUAAAAUAAAGAAGAAGTT against Cfap100 | 0.00546 |
| GGCUGCUUAACCUUGAUAATT against Lrrd1 | 0.529 |
| GUUACAGCUGCCUUUGUUUTT against Olfr893 | -2.49 (active) |
| CCUGUGGGACUCAAUGUUGTT against 2310039H08Rik | -0.722 |
| GGUAUCUACACCAAACUUATT against Klk1b5 | 0.685 |
| GGAUUUGGCUAUAUCAACATT against Rfc2 | -1.56 |
| GGUAAUCAGUAGUGACUUATT against Mkln1 | 0.229 |
| GGCCCAAGGAAUAAUCAAGTT against Satb2 | 2.48 (active) |
| GUUGGUAGAUUCAGUUUUCTT against Vmn1r89 | 1.88 |
| GGACAAGAUGAACUUUUCCTT against Pomp | -2.85 (active) |
| GGUUAAUUCCAACAAAGCATT against Orc4 | -0.529 |
| GGUUGUAGGAAGAAGAGAATT against Olfr957 | -0.798 |
| GCUCAGUUUAUACCAAAAUTT against Api5 | -2.31 (active) |
| GCAUAAACUUUAGGCAUGGTT against Alg13 | -0.123 |
| CCACAAGUUCACUAAGGAGTT against Six3 | 0.193 |
| GGAUCCUUCGAAUCCUGAATT against Cst11 | -0.372 |
| GGUAACAACUUUUAAGCCUTT against Prps2 | -0.318 |
| CGAUGAUGAACGAUGGACATT against Mmp3 | 2.47 (active) |
| GGAUGAAGACAGUCAAAUGTT against Lypd3 | 0.261 |
| GCUUCUAAGCUUUAGAGGGTT against Rassf10 | -1 |
| GGAAUGAAAGUUCCACUAUTT against Emcn | -0.633 |

| Sequence | z-score |
| --- | --- |
| CGAGCUAUACGGAAAAAAATT against Efcab12 | -1.03 |
| GCAAAGCCUUACCAUGUAATT against Ighg | 1.33 |
| GGAUCUGUCUACUUUUCCUTT against Hikeshi | 0.777 |
| GGCUGGAACCCUAAUUUCUTT against Tpo | 1.32 |
| GCUAAUUGUUCACUAAAGGTT against 1700029H14Rik | 0.655 |
| GGUAGAAGCAGAGUUACCATT against Spata32 | -1.64 |
| GCAGUGAGACUUUUAAUAGTT against Snx17 | 0.284 |
| AAGAGCCAUUAAUCGAGAATT against Cklf | -0.0691 |
| GGUCUUCGCCACAUGGAAATT against Crkl | 0.436 |
| GCUUCGGAAUCGGUUACCATT against Alg2 | -1.28 |
| CAAAGCCACCUCGCCCUAUTT against Nkx2-6 | -0.0586 |
| GGGAAGGAGAGUAUUCCAATT against Mrpl14 | 3.44 (active) |
| GGCAUUUCAACUGGACCCATT against Lamb1 | -2 (active) |
| CCCUGUAACCAAUAAGAAGTT against Snrpa1 | -0.401 |
| AGGCACGUCUGAUUGCAUGTT against LOC432823 | 0.578 |
| GGAGUUGGUUCUGUGUUAUTT against Tcf7l2 | -0.271 |
| GCGGUUUCGAACAAUCACGTT against Rab8a | -2.4 (active) |
| GGCUCUGUUGAAUGCAACGTT against Slc39a6 | -2.15 (active) |
| GGUGACUGGUAAAUGCCAGTT against Olfr1502 | -0.428 |
| GGUGGUCUACCAGCAUUUGTT against Pde4dip | 2.16 (active) |
| GCCAACAAAGUGAUCGAAGTT against Fkbp10 | 0.175 |
| GGAAACCUGAUUAUCAUCATT against Olfr791 | -0.337 |

| Sequence | z-score |
| --- | --- |
| GGUUAUCAAGAUUGCAUGUTT against Olfr853 | -0.646 |
| CCUUUGAGCCAGUUAUUUATT against Slc25a27 | 0.366 |
| GAUAAUUUGCACAUCCUCUTT against Nrn1l | -0.999 |
| GCCCAUUAUGGUUAAAGAATT against Ccnb3 | -0.311 |
| GGUGGAGACAGAAAUCCAATT against Amot | 0.23 |
| GUUUCUUCCAAACUCCAUCTT against Olfr487 | 0.622 |
| CCUUUUAGUGAAAAUAGCATT against A430010J10Rik | -0.924 |
| GGUAGAUGAUAAUUUCACUTT against 4930595M18Rik | -0.894 |
| GGGAGAUCUCCAACACCAATT against Dipk1b | -1.02 |
| GCACCUGGGCCUUUGAAUATT against Hes2 | -0.754 |
| GGAGCUCUUUUUGAACACUTT against Sgcg | 0.946 |
| GGAGAUAACACCGUUACUUTT against Olfr769 | 0.766 |
| GGAUGCAGAAGAUUUUGUGTT against Ptprcap | -0.704 |
| GCAUUCAAUCUGCAGAGGGTT against Olfr888 | -2.48 (active) |
| GGGAUUCUGUCUGCACUGUTT against Olfr1145 | -2.51 (active) |
| GAAGAUUAUCCAUUGCCCGTT against Lce1h | 0.689 |
| GCUUGAUGACUCUAAACCUTT against Runx2 | 1.29 |
| GGAACUUCAUUGAACUAUGTT against Trmt2b | -0.363 |
| GGAUCAAUUGACCACAAACTT against Magi3 | 0.164 |
| CCCAAUUUGGAGCUAUCAGTT against Cwh43 | -0.89 |
| GUUUGAGUCUGGAGACGUGTT against Commd4 | 0.917 |
| CCAAAACUAGGAAGAAACATT against Olfr716 | -2.3 (active) |

| Sequence | z-score |
| --- | --- |
| GGAGAUUCGGACAAAGUGATT against Rhcg | -1.31 |
| GGAGUCACACCUGAAUUGCTT against Cep89 | 0.129 |
| CCCAGAGCAUUCCUAUUACTT against Klrg2 | -2.84 (active) |
| CCCUAAGGUGGCAGAAAUCTT against Atp1a2 | -1.49 |
| GGCGACACAAUAAGACAGATT against Wdr19 | 0.648 |
| GCAUGAUUACCAGAACCACTT against Fcgr2b | 0.225 |
| GGUGCUAAGCAUGAAGCCUTT against Stk16 | -1.01 |
| GCACCUUCAACCAACAAGGTT against Dph3 | -0.311 |
| GCUUGGAUUGAGCUUUACATT against Pid1 | 3.53 (active) |
| GGUCUUUGACAGAAUAAAATT against Yipf1 | 1.94 |
| GGUUAAGUUACUAACCCAGTT against 4931406C07Rik | 1.01 |
| CCGGAAAUUUCUGAUGGAGTT against Eif4ebp1 | 2.19 (active) |
| GGCAGUUUUUGGACUGUCCTT against Olfr556 | -0.21 |
| CGGGAGUAUCUGCUUCAGUTT against Ndufb4 | 0.336 |
| CCACUGUGAGACACAUAAGTT against Muc4 | -3.25 (active) |
| GGAAGAUGAAGAUGAGAAUTT against Igbp1b | -1.24 |
| CCAUAUGUAGCUAUGGUUATT against Cul2 | 0.741 |
| CCCUUUCCUAUUUGUUAUGTT against Serpinb3d | 0.754 |
| CCAGAGUAAUUCAUCAUACTT against Agxt | 0.172 |
| GGAGCCAGAACCUGAAAUUTT against Ankrd1 | 2.86 (active) |
| GGUGGAAGAAGAAAUUGUCTT against Tpd52l2 | -2 (active) |
| GCACAGCUACCAUUCACAATT against Nxpe2 | -1.97 |

| Sequence | z-score |
| --- | --- |
| GCACCAUCGACUAAUCAAATT against 1700029J07Rik | 1.12 |
| CCCAUGCUUAUUACCGAGATT against Rab37 | 0.0517 |
| CCGGUAAUGAGUUCAAGUGTT against Arsa | 1.12 |
| CGAUUUCCUUGGCACCAAUTT against Arhgap1 | -0.675 |
| GGAGAAUCAGGGUAGCACATT against Txnl4a | -0.52 |
| GCAGUUUCGUUCCUACUCGTT against Cdkn2aipnl | 0.796 |
| GGUGAUGAUCCCAUGGGUUTT against Ube2g2 | -0.289 |
| GGAAAAAUGGCAACUUCAATT against Dock3 | 0.766 |
| GGAUAAUCAUUCUUGUCACTT against Ptgfr | -0.736 |
| GCUAAAUUCUUUCCUGAAGTT against Rdx | -1 |
| GACUACAAAGGAGAGCAAATT against Igfbp6 | 2.07 (active) |
| GGAAGUGACCUGUCUGAAGTT against Gramd1a | 0.641 |
| GACCACACUCAUCCAGGCUTT against Gtpbp6 | 0.817 |
| GGAGUUUGUCUUCUCUUUCTT against Foxf1 | 0.0377 |
| GGAAAGUCAGGAUGAAUAUTT against Cst9 | 0.0511 |
| GGACUUAAAACAGAAAGCATT against Haus1 | -2.79 (active) |
| CGAAGAUAUUACUAUUCUGTT against Lama2 | 1.65 |
| CCCUUAUUGCUAGACCUAGTT against Map3k11 | -1.13 |
| GGGAGAAACGCAUCUUAUCTT against Ngly1 | 2.38 (active) |
| CGUUCUAUGGAAACUGGAGTT against Acot1 | 2.42 (active) |
